Source: PubChem
HT1080 IDH1KD tx: kills HT-1080 cells with IDH1 knockdown | HT-1080 IDH1 knockdown viability, ATP luminescence, 48 h | Potency, µM (doses to about 46.1 µM), usual class: cytotoxic | actives 2% (n = 360,000)
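IDH1KD HT-1080 cells, 750/well, RPMI + 5% FBS; compound pinned after 2 h settling; 48 h, 37 °C; CellTiter-Glo luminescence; % activity normalised to DMSO and no-cell wells; curves fitted, classed by r2 and efficacy.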
HT1080-NT tox: kills 2HG-producing HT-1080-NT fibrosarcoma cells | HT-1080-NT fibrosarcoma viability, CellTiter-Glo ATP luminescence, 48 h | Potency, µM (titrated, usually from 46.1 µM), actives largely listed as cytotoxic | actives 1.6% (n = 360,000) | AID 686970;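 note: NT is the 2HG producing partner of a matched IDH1 knockdown line; nearly all actives have a fitted effect of over 55% in size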
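Compounds were tested in concentration-response format on HT-1080-NT cells for 48 hours at 37 degrees C. Cell viability came from CellTiter-Glo luminescence; curves were classified by r2, response magnitude and activity.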
TDP1 cell noCPT: qHTS for Inhibitors of human tyrosyl-DNA phosphodiesterase 1 (TDP1): qHTS in cells in absence of CPT | actives 15% (n = 420,000) | AID 686978, 2013 | Potency, µM (doses to about 46.2 µM), actives largely listed as inhibitors | DT40 Tdp1-/- hTDP1 cells, no CPT, ATP luminescence, 48 h; note: nearly all actives have a fitted effect of over 55% in size
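DT40 Tdp1-/-;hTDP1 cells, no CPT (DMSO vehicle only), 400 cells/well; compounds pin-transferred; ≥48 hr, 37 °C; CellTiter-Glo 30 min RT dark, luminescence read.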
HepG2 viability: HepG2 cytotoxicity, counter-screen for TGF-b inhibitors | HepG2 CAGA-GFP viability, ATP luminescence, 18 h | Potency, µM (top dose mostly 46.1 µM), usual class: cytotoxic | actives 0.76% (n = 410,000)
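HepG2 CAGA-GFP cells (1000/well, DMEM with 1% FBS) received compound, then TGF-beta at 500 pg/mL final, and were incubated 18 hours at 37 degrees C. Viability was read by CellTiter-Glo luminescence. Media-only wells were set as complete cell-killing and DMSO as no toxicity.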
TGFb inhibitor: TGF-b pathway inhibition. HepG2 CAGA-GFP TGF-b/SMAD3 reporter, GFP fluorescence, 18 h; TGF-beta stimulated, 500 pg/mL final. Potency, µM (doses to about 46.1 µM), usual class: inhibitors. actives 1.2% (n = 410,000). AID 588855; note: nearly all actives have a fitted effect of over 65% in size
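HEPG2 CAGA-GFP cells (1000/well, DMEM with 1% FBS) were pre-incubated 2 h at 37 degrees C, given compound by pin tool, then stimulated with TGF-beta at 500 pg/mL final for 18 h before per-cell GFP fluorescence imaging.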
DT40 TDP1 CPT: growth inhibition of DT40 Tdp1-/-;hTDP1 cells with camptothecin (screen for TDP1 inhibitors). Potency, µM (top dose mostly 46.2 µM), most hits filed as inhibitors. actives 12% (n = 420,000). AID 686979. chicken DT40 Tdp1-/-;hTDP1 cells + 20 nM CPT, ATP luminescence, 48 h; note: nearly all actives have a fitted effect of over 55% in size
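Chicken DT40 Tdp1-/- cells complemented with human TDP1, 400 cells/well, exposed to compounds plus 20 nM camptothecin for at least 48 h at 37 C; viability read as ATP content by CellTiter-Glo luminescence.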
A number is an active result; - = inactive; ? = inconclusive; . = not tested or not shown; [ ] = another dose, or the depositor's remark. Hits are enriched below; roughly 17% of the tested compounds scored in any of these assays. Calls come from the whole dose curve; as a rule, active = well fitted curve in the direction sought with a large enough effect; inconclusive = small, poorly fitted or top-dose-only effect, or another doubt; inactive = no such curve, though single readings can be large; an effect the other way counts as inactive or inconclusive.

SMILES	HT1080 IDH1KD tx	HT1080-NT tox	TDP1 cell noCPT	HepG2 viability	TGFb inhibitor	DT40 TDP1 CPT
COc1cc(OC)c(N(C)C(=O)c2cn(C3CCCC3)c(=O)c3c2c2ccccc2n3C)cc1Cl	.	.	8.2µM	-	?	10µM
O=C(Nc1nccs1)c1cncc(Br)c1	-	-	-	-	-	-
CC(C)CC1NC(=S)N(Cc2ccccc2)C1=O (configuration not stated)	?	?	?	-	5µM	?
Cc1ccc(C[n+]2ccccc2)cc1	-	-	9.2µM	-	-	8.2µM
COC(=O)c1sccc1NC(=O)c1ccccc1	-	-	-	-	-	-
CO[C@@H]1[C@@H](O[C@@H]2O[C@H](C)[C@@H](O[C@H]3C[C@@](C)(O)[C@@H](O)[C@H](C)O3)[C@H](N(C)C)[C@H]2O)[C@@H](CC=O)C[C@@H](C)[C@@H](O[C@@H]2CC[C@H](N(C)C)[C@@H](C)O2)/C=C/C=C/C[C@@H](C)OC(=O)C[C@H]1O	.	.	-	.	.	-
OC1CCCN(c2c3c(nc4cc(-c5cccc(Cl)c5)nn24)CCC3)C1 (configuration not stated)	-	?	?	-	?	18.4µM
COc1cccc(C(=O)Nc2nnc(-c3cccs3)o2)c1	-	-	?	-	-	16µM
COc1cccc(NC(=O)c2oc3ccccc3c2NC(=O)c2cc3ccccc3o2)c1	.	.	18.4µM	-	-	13µM
COc1ccc(-c2nc(C)c(CCNC(=O)c3cccs3)s2)cc1OC	.	.	.	-	-	.
O=C1CCNc2cc3ccccc3cc21	16µM	-	?	-	?	?
COc1ccc(/C=N/NC(=O)c2[nH]nc3c2CCc2ccccc2-3)cc1OC	?	-	2.6µM	-	-	6.5µM
c1ccc(CN(Cc2cccs2)C(c2cccs2)c2nnnn2C2CCCC2)cc1 (configuration not stated)	-	-	18µM	-	-	?
Cc1ccc(S(=O)(=O)N2CCN(C(=O)COC(=O)/C=C/c3ccccc3[N+](=O)[O-])CC2)c(C)c1	-	-	?	-	-	?
Cc1cc([N+](=O)[O-])ccc1NC(=O)Nc1ccc(F)cc1F	-	-	4.6µM	-	-	5.2µM
O=C(CN1C(=O)NC2(CCCCC2)C1=O)Nc1ccc(Cl)cc1	-	-	?	-	-	-
Cc1noc(C)c1-c1ccc(C(=O)Nc2cccc(NS(C)(=O)=O)c2)c2occc12	-	-	?	-	-	?
Cc1ccc(OCc2cc(C(=O)NC3CCc4ccccc43)no2)cn1 (configuration not stated)	-	-	13µM	-	-	18.4µM
CCCCN(C(=O)CSc1n[nH]c(-c2ccc(C)cc2)n1)c1c(N)n(CCCC)c(=O)[nH]c1=O	-	-	-	-	-	-
CCOC(=O)c1c(NC(=O)COC(=O)CCNS(=O)(=O)c2ccccc2)sc(C(=O)NC)c1C	-	-	?	-	-	?
Cc1cc(C)nc(Nc2ccc(N3CCOCC3)cc2)n1	-	-	-	-	-	-
CC(C)Oc1ccc(CNC(=O)C2=Cc3ccccc3OC2)cc1	.	.	?	-	?	21µM
Cc1cc(Nc2cccc([N+](=O)[O-])c2)c2cccc(C)c2n1	-	?	21µM	-	-	?
CC(=O)OCCN1c2ccccc2Sc2cnccc21	-	-	15µM	-	?	?
Cc1ccccc1NC(=O)c1ccccc1OCC(=O)Nc1ccc(Br)cc1	.	.	14µM	-	?	?
SMILES	HT1080 IDH1KD tx	HT1080-NT tox	TDP1 cell noCPT	HepG2 viability	TGFb inhibitor	DT40 TDP1 CPT
CC(=O)c1ccc(O)c(CC=C(C)C)c1O	-	-	?	-	-	-
C=CCOc1ccccc1CN1CCCCCC1	-	-	-	-	-	-
Cc1cccc(CC(=O)NCC2CCCCC2)c1	-	-	-	-	-	?
Cc1ccc(-n2nnc3c(sc4nc(C)c(C)cc43)c2=O)cc1Cl	.	.	-	-	-	-
COc1ccccc1S(=O)(=O)N(C)C[C@H]1Oc2cc(Br)ccc2S(=O)(=O)N([C@@H](C)CO)C[C@H]1C	-	-	16µM	-	-	29µM
CCc1nn(CC(=O)Nc2ccc(N(CC)CC)cc2C)c(=O)c2cc3sccc3n12	.	.	?	-	?	?
S=C(Nc1ccc(Br)cc1)NC1CCCC1	-	-	21µM	-	?	?
CN(C)CCCNc1nc(N)c([N+](=O)[O-])c(NC2CCCCC2)n1	-	-	-	-	-	?
O=C(NC(CO)C(O)c1ccc([N+](=O)[O-])cc1)C(Cl)Cl (configuration not stated)	-	-	?	-	-	?
O=C(Nc1ccc(C2CC2(Cl)Cl)cc1)c1ccccc1Br (configuration not stated)	-	-	13µM	-	?	18µM
CCC(C(=O)Nc1ccc(C(=O)OC)cc1)n1c(=O)c(-c2ccccc2NC(C)=O)nc2ccccc21 (configuration not stated)	.	.	3.3µM	-	-	15µM
COC(=O)c1c(NC(=O)c2ccco2)sc(C)c1C	-	-	-	-	-	-
CO[C@H]1[C@H](NC(=O)c2cccs2)c2ccccc2C12CCN(Cc1cccn1-c1cccnc1)CC2	.	.	-	.	.	-
CCOC(=O)c1c(-c2cccc([N+](=O)[O-])c2)csc1NC(=O)C1CC1	?	?	21µM	-	-	18µM
COc1ccccc1NS(=O)(=O)c1cccc(NC(=O)NCCCl)c1	-	-	?	-	-	21µM
O=C(Nc1ccc(S(=O)(=O)N2CCOCC2)cc1)c1cc(S(=O)(=O)N2CCOCC2)ccc1Cl	-	-	?	-	-	18µM
O=C(c1cccc(Cl)c1)N1c2nc(-c3ccco3)nn2C2(CCCCC2)[C@@H]2CCCC[C@@H]21	.	.	?	-	-	?
CCOCc1c(C(=O)NCC(c2ccco2)N2CCCC2)oc2ccccc12 (configuration not stated)	-	-	?	-	-	23.1µM
O=C(CC1C[C@H](C(=O)N2CCOCC2)[C@@]2(CCC3CCCC3)c3[nH]c4ccccc4c3CCN2C1=O)NCCC1=CCCCC1 (some centres not stated)	-	-	-	-	-	-
CCOC(=O)c1ccc(NC(=O)CN(c2ccc(C)cc2)S(=O)(=O)c2ccc(OC)cc2)cc1	.	.	?	-	-	?
CCOC(=O)C1=CCN(S(=O)(=O)c2ccccc2)C1c1ccccc1 (configuration not stated)	-	-	?	-	-	?
